{"source": "PubChem BioAssay (NCI)", "note": "About 83,000 compounds went through this panel and 20% of them were active in at least one assay; those are over-represented in the sample as a whole.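 Method: cells in 96-well plates; compound added at one concentration; 48 h incubation; percent growth measured; values under 10 scored active.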 A number with no mark means an inactive call. The source made the active and inactive calls.", "data": [{"tested_on": "MCF7 breast", "test": "NCI-60 one-dose screen, 48 h (100 = growth as untreated, 0 = no growth, -100 = all killed)", "conditions": "10 µM unless noted", "description": "Growth inhibition of the MCF7 human tumor cell line is measured as a screen for anti-cancer activity. Cells are grown in 96 well plates and exposed to the test compound for 48 hours. Compounds are tested at a single concentration, which is 10^-5 M for most compounds. The reported endpoint is percent growth (GI% or GIPRCNT), where numbers from 0 - 100% represent growth inhibition, and numbers from -100% - 0 represent cell death. For example, a value of 40 represents 60% growth inhibition. A value of 0 means no net growth occurred over the course of the experiment. A value of -40 indicates 40% of cells at the beginning of the experiment died by the end of the experiment. A value of -100 means all cells are dead at the end of the experiment.\nNCI-60 Human Tumor Cell Lines Screen was performed using the standard one-dose NCI protocol, which is described in more detail at https://dtp.cancer.gov/discovery_development/nci-60/default.htm.\nCompounds with GIPRCNT values below 10 were considered active. Activity score was based on GIPRCNT using the following formula: […]\nScore is 0 for GIPRCNT values of 100 or above, 50 for GIPRCNT values of 0, and 100 for GIPRCNT values of -100.", "values": [{"smiles": "COc1cc(OCc2cccc(-c3ccccc3)c2C)cc(OC)c1CN1CCCCC1C(=O)NCCOCCOCCN", "note": "(stereo not given)", "growth": "51.3%"}, {"smiles": "CCOC(=O)CSc1nc2sc3c(c2c(=O)n1-c1ccccc1)CCCCC3", "growth": "94.5%"}, {"smiles": "COc1nc2ccccc2cc1/C=[N+](\\[O-])c1ccccc1", "growth": "28.6%"}, {"smiles": "COc1cc(-c2c(-c3ccccc3)c[nH]c2C(=O)NCCCO)c(OC)c2c1OCO2", "growth": "110%"}, {"smiles": "C=C1CC[C@@H]2[C@](C)(COC(C)=O)[C@H](OC(C)=O)CC[C@@]2(C)[C@@H]1CC(Nc1ccc(S(=O)(=O)Nc2nccc(C)n2)cc1)C1=CCOC1=O", "note": "(stereo not given in full)", "growth": "0.135% (active)"}, {"smiles": "c1ccc2cc(Cn3cc[n+](Cc4ccc5ccccc5c4)c3)ccc2c1", "growth": "37.2%"}, {"smiles": "CC/C(=C(/c1ccc(Cl)cc1)c1ccc(OCCN2CCCC2)cc1)c1ccccc1", "growth": "23.1%"}, {"smiles": "CCOc1cc(\\C=N/N=C(N)/C(N)=N\\N=C/c2ccc(O)c(OCC)c2)ccc1O", "growth": "91.5%"}, {"smiles": "CCOC(=O)/C(=C/c1ccc([N+](=O)[O-])cc1)C(=O)c1ccccc1", "growth": "22.7%"}, {"smiles": "CCCCCCCCNC(=O)[C@@H](N)CSCOC(C)=O", "growth": "108%"}, {"smiles": "C[C@H]1c2ccccc2CN1CCCOc1cc2c(cc1OCC1CC1)C1(CCCC1)C(N)=N2", "growth": "22.5%"}, {"smiles": "CC1(C)C2=C(C(=O)N1Cc1ccccc1)C(c1ccco1)N(C(=O)C1CCC1)CCN2", "note": "(stereo not given)", "growth": "103%"}, {"smiles": "Cc1cc(=O)oc2cc(Oc3nc(-c4ccccc4)cn4c(-c5ccccc5)cnc34)ccc12", "growth": "50.5%"}, {"smiles": "COc1ccc(C(=O)/C=C/c2ccc(C)cc2)cc1S(N)(=O)=O", "growth": "22%"}, {"smiles": "CCN1CCN(C(=O)[C@]23CC[C@@H](C)[C@H](C)[C@@H]2C2=CC[C@@H]4[C@@]5(C)C/C(=C/c6ccncc6)C(=O)C(C)(C)[C@@H]5CC[C@@]4(C)[C@]2(C)CC3)CC1", "growth": "4.97% (active)"}, {"smiles": "N#C/C(=N\\Nc1ccccc1)C(=O)Nc1cc(-c2ccccc2)nn1-c1ccccc1", "growth": "16.4%"}, {"smiles": "CNC(=O)c1cc(Oc2ccc3nc(NC(=O)NC(C)C)sc3c2)ccn1", "growth": "53.9%"}, {"smiles": "COc1cc(NC(=O)c2cncnc2Nc2ccc3c(ccn3Cc3cccc(F)c3)c2)cc(OC)c1", "growth": "28.2%"}, {"smiles": "CCOC(=O)C1=C(c2ccccc2)N=C2N(c3ccccc3)N=C(C(C)=O)N2C1c1ccc(Br)cc1", "note": "(stereo not given)", "growth": "89.2%"}, {"smiles": "COc1cc(C)cc(-c2c(-c3cc(N4CC(O)C4)nc(-c4cccnc4)n3)cnn2C)c1", "growth": "87.6%"}, {"smiles": "Oc1cccc2c1NCCC2", "growth": "13.1%"}, {"smiles": "O=C(CSc1nc(-c2ccccc2)cn1-c1ccc(Cl)cc1)c1ccc([N+](=O)[O-])cc1", "growth": "76.1%"}, {"smiles": "COc1cc(/C=N/NC(=O)c2ccc3nc(-c4ccc(Cl)cc4)[nH]c3c2)cc(OC)c1OC", "growth": "12.1%"}, {"smiles": "Cn1nc(-c2ccc(Cl)cc2)nc2c(=O)n(C)c(=O)nc1-2", "growth": "-62.5% (active)"}, {"smiles": "Cc1cccc(C)c1NC(=O)Nc1ccccc1", "growth": "53.4%"}, {"smiles": "O=C(Nc1ccc2c(c1)-c1ccccc1C2)C1CC(=O)N(c2ccc3c(c2)OCO3)C1", "note": "(stereo not given)", "growth": "65.6% [50 µM]"}, {"smiles": "COc1ccc(/C=C\\c2cc(OC)c(OC)c(OC)c2)cc1OCC(=O)Nc1nc2ccccc2s1", "growth": "9.7% (active)"}, {"smiles": "O=C(O)/C=C\\C(=O)Nc1ccc2c(c1)Cc1cc(F)ccc1-2", "growth": "93.3%"}, {"smiles": "N#CC1=C(N)Oc2c(ccc3ccccc23)C1c1cc2ccccc2n2nnnc12", "note": "(stereo not given)", "growth": "9.81% (active)"}, {"smiles": "COc1c(O[C@@H]2OC(CO)[C@H](O)[C@H](O)C2O)cc2oc3cc(O)c(CC=C(C)C)c(O)c3c(=O)c2c1CC=C(C)C", "note": "(stereo not given in full)", "growth": "92.8%"}, {"smiles": "N#Cc1nn(-c2ccccn2)c(N)c1C#N", "growth": "99.8%"}, {"smiles": "COc1ccc2c(O)cc3c(c2c1)[C@H](CCl)CN3C(=O)c1cc2cc(NC(=O)CCN3CCOCC3)ccc2[se]1", "growth": "-48% (active)"}, {"smiles": "COc1cccc(CNc2nnc(C)c(C)n2)c1O", "growth": "97.3%"}, {"smiles": "CC1(C)CC[C@]2(CO)CC[C@]3(C)C(=CC[C@@H]4[C@@]5(C)CCNCC(C)(C)[C@@H]5CC[C@]43C)[C@@H]2C1", "growth": "38.6%"}, {"smiles": "CN1CCN(Cc2ccc(NC(=O)c3cncc(C#Cc4c(N)ncc5cc(F)ccc45)c3)cc2C(F)(F)F)CC1", "growth": "-75.9% (active)"}, {"smiles": "COc1ccc(C2CC(=O)Oc3c(OC)c4c(c(OC)c32)OCO4)cc1", "note": "(stereo not given)", "growth": "92.7%"}, {"smiles": "O=c1c(/C=C/c2c(O)ccc3ccccc23)nnc2sc(-c3cccc([N+](=O)[O-])c3)nn12", "growth": "27.4%"}, {"smiles": "COc1ccc(-c2ccc(-c3ccc(C(=N)N)nc3)s2)cc1", "growth": "-65.5% (active)"}, {"smiles": "Cn1cc(-c2ccc3c(Nc4cccc(NC(=O)Nc5cccc(F)c5)c4)ncnc3c2)cn1", "growth": "22.1%"}, {"smiles": "O=C(Nc1ncc(Cc2ccc(Cl)cc2)s1)C1=NCCCCN1", "growth": "89.1%"}]}]}
